Screening results deposited in PubChem BioAssay by National Center for Advancing Translational Sciences (NCATS).
The list is not random: actives were taken first. Their share in the collection is about 2.7%.
pAkt inh – HTS Assay for Inhibitors of Akt Phophorylation: Primary Screen; activity change, % for hits at 50 µM; 0.32% of 360,000 active; Neuro2A IGF-stimulated pAkt S473 HTRF, 20 min; active compounds read low; in the data active = activity change below about -80%; inconclusive = mostly about -51% to -80%; note: % is set by controls: 0 for no effect and ±100 for the full control effect
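Neuro2A cells (4,500/well, DMEM with 0.5% FBS) were treated with compound at a single 50 µM final concentration, stimulated with 6 nM IGF for 20 min at 37 °C, and lysed. Phospho-Akt Ser473 was read by HTRF as 665/615 ratio ×10^4.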
gsp antag – qHTS for Antagonists of gsp, the Etiologic Mutation Responsible for Fibrous Dysplasia/McCune-Albright Syndrome: qHTS | gsp-mutant cells, cAMP HTRF, 30 min | Potency, µM (titrated, usually from 76.9 µM), inactives show at the highest dose activity change, negative = inhibition, most hits filed as inhibitors | 0.4% of 340,000 active; calls by dose curve; cell line not stated here;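 note: intracellular cAMP measured with PDE inhibitor Ro 20-1724 present during compound exposure; potency is the fitted concentration of half-maximal effect; % is set by controls: 0 for no effect and ±100 for the full control effect; nearly all actives have a fitted effect of over 65% in size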
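HTRF cAMP measurement after 30 min RT detection following 30 min, 37C compound treatment alongside […] (added as 300 uM solution) in G418-selected cells seeded at 2000/well and grown 16–24 h.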
RXFP1 agonist – qHTS Assay for Agonists of the Relaxin Receptor RXFP1 | Potency, µM (titrated, usually from 57.5 µM), without a hit: at the top dose activation, hits mostly activators | 0.3% of 370,000 active | HEK293T-RXFP1 cAMP TR-FRET, 30 min; response scale: percent of porcine relaxin response, buffer zero | AID 2676, 2010 | Relaxin receptor 1 (Homo sapiens), Q9HBX9; active = well fitted activation curve with a large enough effect; inconclusive = small, poorly fitted or top-dose-only effect; note: potency is the fitted concentration of half-maximal effect; % is set by controls: 0 for no effect and ±100 for the full control effect; nearly all actives have a fitted effect of over 60% in size
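Agonist response is measured as cAMP accumulation in an RXFP1-transfected HEK293T line under PDE4 inhibition. Values are scaled between buffer-only and 29 nM porcine relaxin, and EC50s come from standard Hill equation fits.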
gsp agonist – qHTS for Agonist of gsp, the Etiologic Mutation Responsible for Fibrous Dysplasia/McCune-Albright Syndrome: qHTS; gsp mutant cells, cAMP HTRF, 30 min; Potency, µM (series often up to 76.9 µM), inactives show at the top dose activation (cAMP increase), usual class: activators; 0.13% of 340,000 active; active = well fitted activation curve with a large enough effect; inconclusive = small, poorly fitted or top-dose-only effect, or another doubt; inactive = no such curve, though single readings can be large or run the other way; cell line not stated here;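 note: phosphodiesterase inhibitor Ro 20-1724 added with compounds to block cAMP breakdown; potency is the fitted concentration of half-maximal effect; nearly all actives have a fitted effect of over 60% in size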
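Cells stably selected in G418 were plated at 2000/well, grown 16-24 hr, then given compounds in DMSO with the PDE inhibitor […] (300 uM solution added) for 30 min at 37C; cAMP was read by HTRF.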
ClpP mod – qHTS Assay for Activators of ClpP. AID 651965, 2013. 1.9% of 340,000 active. Potency, µM (doses to about 57.5 µM), for inactives: at the top dose activity change, negative = active. ATP-dependent Clp protease proteolytic subunit (Bacillus subtilis (strain 168)), P80244. purified B. subtilis ClpP, FRET peptide cleavage, 20 min; active = well fitted falling curve with a large enough effect; inconclusive = small, poorly fitted or top-dose-only effect; inactive = no such curve, though single readings can be large or run the other way; note: potency is the fitted concentration of half-maximal effect; the source files actives as falling curves though it sought activators and does not explain the sign; nearly all actives have a fitted effect of over 65% in size
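Buffer: 100 mM Tris/HCl pH8, 100 mM KCl, 0.05% low protease BSA, 2.5% glycerol, 0.01% Tween-20. ClpP 10 microg/mL final; 20 min RT; delta FRET normalized to ADEP and DMSO controls.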
RXFP1 antagonist – qHTS Assay for Antagonists of the Relaxin Receptor RXFP1; Relaxin receptor 1 (Homo sapiens), Q9HBX9; HEK293-RXFP1, relaxin-stimulated cAMP HTRF, 30 min; active compounds read low; activity change, negative = inhibition, % at 57.5 µM; 0.59% of 350,000 active;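 active = activity change of -60% or lower, but not beyond a set lower limit; inconclusive = change between -60% and -40%, or beyond the set limit; inactive = change above -40%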; note: % is set by controls: 0 for no effect and ±100 for the full control effect
Active calls of the source: *; i = inactive; ? = inconclusive; nt = not tested or not shown; [ ] = remark or other dose.

SMILES	pAkt inh	gsp antag	RXFP1 agonist	gsp agonist	ClpP mod	RXFP1 antagonist
COc1nn(CSP(=S)(OC)OC)c(=O)s1	nt	nt	nt	nt	nt	40
C[C@]12CCC(=O)C=C1CC[C@@H]1[C@H]3CC[C@](C)(O)[C@@]3(C)CC[C@@H]12	nt	nt	nt	nt	nt	-22
CN1C(=O)C(=Cc2ccc(N3CCCCCC3)cc2)C(=O)N(C)C1=O	i	35µM*	-7%	-2%[15.4 µM]	nt	-20
O=C(CNC(=O)OCc1ccccc1)NCC(=O)Nc1ccc(Br)cc1C(=O)c1ccccc1	i	24%	1%	14%	25µM*	13
O=C(Nc1ccc2ccccc2c1)c1nn(C23CC4CC(CC(C4)C2)C3)cc1Br	i	-6%	0%	-2%	20µM*	7
C[C@]12Cc3cn[nH]c3C[C@@H]1CC[C@@H]1[C@@H]2CC[C@@]2(C)[C@H]1CC[C@]2(C)O	nt	nt	nt	nt	nt	-31
COc1ccccc1C(=O)Nc1ccc2nc(SCC(=O)N3CCCc4ccccc43)sc2c1	nt	nt	?	nt	10µM*	-9
Cc1ccsc1-c1nc(CSCC(=O)N2CCC3(CC2)OCCO3)c(C)o1	i	-14%	5%	-62%	32µM*	-15
Cc1cc(OCC(=O)N[C@@H](Cc2ccccc2)C(=O)O)c2c3c(c(=O)oc2c1)CCCC3	i	2%	1%	nt	5%	nt
CCN(c1ccc(C(O)(C(=O)OC)C(F)(F)F)cc1)S(=O)(=O)c1ccccc1 (configuration not stated)	-125%*	-17%	3%	0%	0%	-2
O=c1[nH]c(O)c(N=Nc2ccc([N+](=O)[O-])cc2)c(=O)[nH]1	i	2%	14µM*	?	-4%	7
CCN(C(=O)CN1CC=C(c2ccccc2)CC1)c1c(N)n(Cc2ccccc2)c(=O)[nH]c1=O	i	10%	0%	8%[15.4 µM]	nt	-61*
CC(C)(N)Cc1ccccc1Cl	nt	nt	nt	nt	nt	20
CCN(CC)C(=O)c1ccc(NC(=O)Cn2nc(-c3ccc(C)cc3)c3ccccc3c2=O)cc1	nt	nt	20%	nt	-1%	-3
O=C(Nc1ccc(Br)cc1)c1ccc(Cl)c(S(=O)(=O)N2CCCCCC2)c1	nt	nt	26%	nt	37%	-7
O=c1[nH]c(=S)[nH]c(O)c1N=Nc1ccc(S(=O)(=O)N2CCc3ccccc32)cc1	i	-31%	0%	2%[15.4 µM]	nt	-100*
CN1CCc2nc3ccc(F)cc3c(C(N)=O)c2C1	-99%*	-3%[15.4 µM]	0%	27%	-6%	-5
COc1ccc(S(=O)(=O)N(C)C[C@H]2OCCCC[C@@H](C)Oc3ccc(N(C)C)cc3C(=O)N([C@H](C)CO)C[C@@H]2C)cc1	i	nt	nt	-46%	-2%	4
Cc1cc(/C=C/c2cccc3sc(C)[n+](CCCCI)c23)ccc1N(CCCl)CCCl	nt	nt	nt	nt	2%	nt
O=C(c1cc2c(s1)-c1ccccc1OC2)N1CCC2(CC1)OCCO2	i	2%	6%	4%	28µM*	1
COc1ccccc1CNc1nc(NCc2ccccc2SC)c2sccc2n1	i	nt	nt	nt	?	nt
Cc1ccc(C)c(S(=O)(=O)c2nnn3c2nc(N2CCCC2)c2sccc23)c1	nt	nt	8%	nt	?	-18
O=C(O)c1cccc(N=Nc2c(O)[nH]c(=O)[nH]c2=O)c1	i	3%	9%	20%	1%	6
CCCNC(=O)c1c(N)n(CC2CCCO2)c2nc3ccccc3nc12 (configuration not stated)	i	-24%	-1%	?	18µM*	-6
O=C1OCc2cc(N=Nc3c(O)[nH]c(=O)[nH]c3=O)ccc21	i	13%	10µM*	?	1%	9
SMILES	pAkt inh	gsp antag	RXFP1 agonist	gsp agonist	ClpP mod	RXFP1 antagonist
Cc1nnc(N2CCC(C(=O)NCc3ccc(N(C)C)cc3)CC2)c2nn(-c3ccccc3)c(C)c12	nt	nt	9%	nt	?	-10
Cc1cc(OCC(=O)NC2CCS(=O)(=O)C2)c2c3c(c(=O)oc2c1)CCC3 (configuration not stated)	i	-13%	5%	9%	3.2µM*	-3
Cc1cnc(NC(=O)CN2CCCCC2)s1	i	5%	2%	3%[15.4 µM]	14µM*	-1
Cc1cc(OCC(=O)NCC2CCC(C(=O)O)CC2)c2c3c(c(=O)oc2c1)CCC3 (configuration not stated)	i	-5%	7%	nt	5%	nt
COc1ccc(OC)c(CNC(=O)CCS(=O)(=O)c2ccc3c(c2)oc(=O)n3C)c1	i	6%	3%	?	0%	15
COc1ccccc1CN1CC(C(=O)NCCN(C)CCc2ccccc2)CCC1=O (configuration not stated)	i	-15%	-2%	-33%	-6%	4
CC(C)=CC1C(C(=O)OCc2cccc(Oc3ccccc3)c2)C1(C)C (configuration not stated)	nt	nt	nt	nt	nt	-26
COc1ccc(C(CC(=O)N2CCC3(CC2)OCCO3)NS(=O)(=O)c2ccc(F)cc2)cc1 (configuration not stated)	i	-5%	-2%	-26%	22µM*	-3
O=C(CNC(=O)OCc1ccccc1)Nc1ccc(Br)cc1C(=O)c1ccccc1	i	20%	2%	25%	0%	-11
CCOC(=O)c1c(NC(NC(=O)CF)C(Cl)(Cl)Cl)sc2c1CCCC2 (configuration not stated)	i	-19%	0%	-2%[15.4 µM]	1%	-61*
CC(=O)c1c(O)n(-c2cccc(Cl)c2)c(=O)[nH]c1=O (tested in a mixture with another compound)	i	5%	-1%	-1%[15.4 µM]	-1%	2
COCCCNC(=O)c1c(NC(=O)c2ccccc2)n(Cc2ccccc2)c2nc3ccccc3nc12	i	4%	nt	-9%	32µM*	13
COc1cc2[nH]c(=O)n(-c3cccc(Cl)c3)c(=O)c2cc1OC	i	0%	0%	?	28µM*	-5
CCC(C)C(C)(COC(N)=O)COC(N)=O (configuration not stated)	nt	nt	nt	nt	nt	3
